Results published in ChEMBL document CHEMBL5308504, “Tm Shift (DSF) assay results for EUbOPEN Chemogenomics Library” (2023).

target: Glycogen synthase kinase-3 beta (Homo sapiens) (UniProt P49841); settings: Compound concentration 20.0 uM, Protein concentration 2.0 uM, Result type QC Liability
Sequence (P49841 whole entry, looked up): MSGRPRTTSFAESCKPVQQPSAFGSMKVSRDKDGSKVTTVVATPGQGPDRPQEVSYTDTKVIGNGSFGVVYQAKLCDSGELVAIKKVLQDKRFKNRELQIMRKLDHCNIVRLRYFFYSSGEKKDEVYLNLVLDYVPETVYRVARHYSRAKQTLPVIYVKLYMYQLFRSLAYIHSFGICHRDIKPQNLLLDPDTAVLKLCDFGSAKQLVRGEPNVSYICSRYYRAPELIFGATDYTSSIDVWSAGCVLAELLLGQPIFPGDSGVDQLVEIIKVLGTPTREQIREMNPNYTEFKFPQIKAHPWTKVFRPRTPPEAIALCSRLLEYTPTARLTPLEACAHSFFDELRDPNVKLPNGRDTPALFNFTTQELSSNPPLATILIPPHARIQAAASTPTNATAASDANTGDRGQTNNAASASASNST

Compound	ΔTm [°C]
CCCCCCC(Sc1nc(Cl)cc(NCc2ccc(-c3ccccc3)cc2)n1)C(=O)O (stereo not given)	0
COc1ccccc1Nc1nc(-c2nn(Cc3c(F)cc(OCCCO)cc3F)c3ccccc23)ncc1OC	-0.64
CN1C(=O)Cc2ccc(-c3ccc(C[C@@H](C#N)NC(=O)[C@@H]4N[C@H]5CC[C@@H]4C5)c(F)c3)cc21	-0.31
CNC(=O)c1ccc2c(c1)NC(=O)/C2=C(\Nc1ccc(CN2CCCCC2)cc1)c1ccccc1	1.71
CN(C)C/C=C/C(=O)Nc1ccc(C(=O)Nc2cccc(Nc3ncc(Cl)c(-c4c[nH]c5ccccc45)n3)c2)cc1	12.9
COc1c(-c2cn(C3CCC(=O)NC3=O)nn2)csc1C(=O)N1CCCC1 (stereo not given)	-0.65
CN[C@@H](C)C(=O)N[C@H](C(=O)N1CCC[C@H]1c1nc(C(=O)c2ccc(F)cc2)cs1)C1CCCCC1	-1.01
CN(CC(=O)Nc1ccc(F)c(F)c1F)C(=O)c1ccc2c(c1)OCCO2	-0.75
O=S(=O)(Nc1ccc(C(O)(C(F)(F)F)C(F)(F)F)cc1)c1cccs1	-0.54
O=C(O)Cc1ccc(CCNS(=O)(=O)c2ccc(Cl)cc2)cc1	0.95
Cc1nccc(COC(=O)N2C[C@@H]3[C@@H](CNC(=O)c4ccc5[nH]nnc5c4)[C@@H]3C2)n1	0.22

target: Mitogen-activated protein kinase 1 (Homo sapiens) (UniProt P28482); settings: Compound concentration 20.0 uM, Protein concentration 2.0 uM, Result type QC Liability
Sequence (P28482 whole entry): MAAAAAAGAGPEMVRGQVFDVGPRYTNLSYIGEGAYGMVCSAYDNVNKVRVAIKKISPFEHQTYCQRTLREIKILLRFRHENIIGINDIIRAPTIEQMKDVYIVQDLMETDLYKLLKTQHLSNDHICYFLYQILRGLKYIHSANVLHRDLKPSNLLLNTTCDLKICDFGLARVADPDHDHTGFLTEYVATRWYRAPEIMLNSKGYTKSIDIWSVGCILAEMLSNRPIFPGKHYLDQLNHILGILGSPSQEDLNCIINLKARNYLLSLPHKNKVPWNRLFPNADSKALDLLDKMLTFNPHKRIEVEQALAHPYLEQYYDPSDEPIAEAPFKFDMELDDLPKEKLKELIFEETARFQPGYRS

Compound	ΔTm
CC1CCN(c2ccnc(NCc3cn(C)cn3)n2)CC1	0.75 °C
O=C(O)C[C@H]1CC[C@H](c2ccc(NC(=O)c3nnc(Nc4ccc(F)c(F)c4)o3)cc2)CC1	-2.59 °C
NCC1CCC(CNc2nc(NCc3ccccc3OC(F)(F)F)ncc2[N+](=O)[O-])CC1 (stereo not given)	-0.1 °C
CC(=O)Nc1c(F)cc(C(=O)N[C@H]2CC[C@H](O)CC2)cc1O[C@@H](C)c1ccccc1	0.43 °C
COc1ccc(-c2csc(NC(=O)[C@H]3CCCCN3S(=O)(=O)c3ccc(C)cc3)n2)cc1	-0.89 °C
CCc1ccccc1C(=O)Nc1n[nH]c2c(C)c(F)c(C3C(C#N)=C(C)N(C)C(C)=C3C#N)cc12	0.38 °C
Cn1cnc(Cn2ccc3ccc(CNCc4[nH]c5ccccc5c4[C@H]4NC(=O)c5ccc(O)cc54)cc32)c1	0.91 °C
COc1cccc(CNc2ccc(S(=O)(=O)Nc3nc4ccccc4s3)cc2)c1O	-0.57 °C
C[C@@H]1OCC2(CCN(c3cnc(Sc4ccnc(N)c4Cl)c(N)n3)CC2)[C@@H]1N	0.06 °C
CC(C)c1cnn2c(NCc3ccccc3)cc(NCCCCCCN)nc12	0.38 °C
O=C(O)CCCCN(CCc1ccccc1OCc1ccc(CCc2ccccc2)cc1)Cc1ccc(C(=O)O)cc1	-0.08 °C
COc1ccc2c(O[C@@H]3C[C@H]4C(=O)N[C@]5(C(=O)O)CC5/C=C\CCCCC[C@H](NC(=O)OC5CCCC5)C(=O)N4C3)cc(-c3csc(NC(=O)C(C)C)n3)nc2c1C (stereo not given in full)	0.48 °C [middle of 4 runs]
C[C@@H](COCCC(=O)N1CCN(c2ncc(C(F)(F)F)cn2)CC1)Nc1cn[nH]c(=O)c1C(F)(F)F	0.42 °C
CCn1c(=O)c2c(C)c(C(=O)N3CCC(O)CC3)sc2n(CCC(F)(F)F)c1=O	0.14 °C
O=C(CNC(=O)c1ccc(-c2ccccc2)cc1)NC1CCCc2ccccc21 (stereo not given)	0.17 °C
O=C1COc2cc(C(=O)N(Cc3ccc(C(=O)Nc4ccncn4)cc3)C3CC3)ccc2N1	0.31 °C
CC(=O)Oc1ccc2c(c1)[C@@]1(C)CCC[C@](C)(C(=O)OC(=O)[C@@]3(C)CCC[C@]4(C)c5cc(OC(C)=O)ccc5CC[C@@H]34)[C@@H]1CC2	-2.79 °C
CC(C)C(=O)N1CCC(c2cn(C)c3ncc(NC(=O)c4cccc(C#N)c4)c(C(F)(F)F)c23)CC1	0.36 °C
Cc1nccn1-c1ccc(Sc2cccc(C3(C(N)=O)CCOCC3)c2)cc1	0.38 °C
CCn1c(CNC(=O)c2ncc(C)nc2N)[n+](CC)c2ccc(C(=O)N(C)CCN(C)C)cc21	0.08 °C
O=C(O)CCC/C=C\C[C@@H]1[C@@H](/C=C/[C@@H](O)COc2cccc(C(F)(F)F)c2)[C@H](O)C[C@@H]1O	-0.39 °C
COc1cc2nc(C)nc(N[C@H](C)c3cc(N)cc(C(F)(F)F)c3)c2cc1O[C@H]1CCOC1	0.04 °C
NCc1ccc(OCCCc2sc(-c3ccc4c(c3)/C(=N/Nc3nc5ccccc5s3)CCC4)nc2C(=O)O)cc1	-0.02 °C
CN(C)C(=O)c1cc2cnc(Nc3ccc(N4CCN(CCCCNC(=O)COc5cccc6c5C(=O)N(C5CCC(=O)NC5=O)C6=O)CC4)cn3)nc2n1C1CCCC1 (stereo not given)	0.11 °C
